# Reference: the supplement of paper PMC3724861
# Shown is part of a subset that was picked to be rich in hits. The hit rate among all sequences tested is not known here.
# System: T1, Caupolican (Caup) homeodomain DNA-binding domain
# T1 sequence: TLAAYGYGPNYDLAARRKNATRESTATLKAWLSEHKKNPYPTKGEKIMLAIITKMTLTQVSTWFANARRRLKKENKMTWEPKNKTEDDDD
# Assay: PBM E-score (8-mer, recovered from the published 9-mer minima) (E-score (dimensionless, -0.5 to 0.5)); Drosophila protein; higher = stronger relative binding preference, active = 0.31 or more
# How it was run: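 An enrichment score, with higher meaning stronger, expresses relative binding preference for each short DNA word. The protein used was Caup's homeodomain DNA-binding domain (residues 214-303), produced by in vitro transcription and translation and tested at 100 nM on custom-designed protein binding microarrays. The 8-mer values were recovered from published 9-mer scores, each equal to the lower of its two constituent 8-mer scores.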
row,Sequence,PBM E-score
1,GTAGTTCA,0.136 (inactive)
2,GACTCGCA,-0.115 (inactive)
3,CCGATAAC,0.0305 (inactive)
4,ACTGAGTC,-0.0541 (inactive)
5,GTGACAAC,0.303 (inactive)
6,AGGTTCAC,-0.0392 (inactive)
7,CGTGTATC,0.258 (inactive)
8,TCATTAAA,0.143 (inactive)
9,CCGCAGAA,-0.0611 (inactive)
10,CTAATAAG,0.0971 (inactive)
11,AAATTACA,0.329 (active)
12,TAATGTCA,0.258 (inactive)
13,AGTTGTAT,0.231 (inactive)
14,GGTGATAA,0.0536 (inactive)
15,CAATGTCG,0.227 (inactive)
16,AAATACAA,0.327 (active)
17,ATGTTGTC,0.424 (active)
18,AACACGGT,0.351 (active)
19,AACATAGT,0.287 (inactive)
20,CTTACAAG,0.343 (active)
21,ACGGATCG,0.00507 (inactive)
22,GACCTACC,-0.0746 (inactive)
23,CCACAGCC,-0.141 (inactive)
24,AAAGGTCT,-0.0899 (inactive)

row,Sequence,PBM E-score
1,CATTACAA,0.288 (inactive)
2,AGTTTCAG,-0.0628 (inactive)
3,CTGGTACC,0.0519 (inactive)
4,GTTGAGTA,0.128 (inactive)
5,AGATGTTG,0.203 (inactive)
6,AACATGCG,0.356 (active)
7,AACAATGG,0.198 (inactive)
8,GACTTCGA,-0.0675 (inactive)
9,CATGTCAA,0.422 (active)
10,GCTAAGAC,-0.0692 (inactive)
11,GGATCTCA,-0.137 (inactive)
12,GACTCAAC,0.0307 (inactive)
13,GTGTTACA,0.381 (active)
14,ATATATCG,0.0746 (inactive)
15,CATACATA,0.286 (inactive)
16,GTTAAAGA,0.0986 (inactive)
17,AAGTAGTA,0.186 (inactive)
18,CGGTGTCA,0.193 (inactive)
19,AGGTAACT,0.0502 (inactive)
20,CTTGGATC,0.0244 (inactive)
21,CTTGGTCA,-0.0643 (inactive)
22,CGGTAGGA,-0.0619 (inactive)
23,GCAGTGAC,-0.0444 (inactive)
24,AAGTACAG,0.204 (inactive)

row,Sequence,PBM E-score
1,CTTAACAC,0.226 (inactive)
2,GCTGTAAA,0.128 (inactive)
3,GACATTTA,0.177 (inactive)
4,CCCATAGG,-0.163 (inactive)
5,CCAGTAAC,-0.0237 (inactive)
6,CCGCATAG,-0.0554 (inactive)
7,CCTTGTTC,0.24 (inactive)
8,GACACGAC,0.347 (active)
9,CGCCCATA,-0.126 (inactive)
10,ACGTTATC,0.0197 (inactive)
11,CATGTGTC,0.245 (inactive)
12,CTTGTGTA,≥ 0.341 (active)
13,ATGTATAC,0.356 (active)
14,ACCCTGGG,-0.105 (inactive)
15,CAGTTTCG,-0.0432 (inactive)
16,AATTACAG,0.244 (inactive)
17,GACACATA,0.264 (inactive)
18,TTGATCAA,0.115 (inactive)
19,CACATACA,0.232 (inactive)
20,GCATGGAA,-0.00398 (inactive)
21,ACGAGTGC,0.0719 (inactive)
22,CCTGTCTA,0.0989 (inactive)
23,TAACACAA,0.319 (active)
24,GTATGATA,0.242 (inactive)

row,Sequence,PBM E-score
1,GTCGTGGA,-0.0165 (inactive)
2,CGTGTAGA,0.29 (inactive)
3,CGCTTGTA,0.313 (active)
4,GGGTCTGA,-0.193 (inactive)
5,GAGATGCA,-0.024 (inactive)
6,AAGTAATT,0.18 (inactive)
7,CCAAGTAA,0.0669 (inactive)
8,CGCTAGAA,-0.14 (inactive)
9,ACATCACG,0.217 (inactive)
10,ATGTTTGG,0.229 (inactive)
11,CAACCTGG,0.0642 (inactive)
12,TAGCACAA,0.0785 (inactive)
13,AAAACCGG,-0.0173 (inactive)
14,ATGTAGAA,0.281 (inactive)
15,ATATCGTC,0.107 (inactive)
16,ATCAGCTC,0.00528 (inactive)
17,ATTACAGC,0.128 (inactive)
18,GTGTACCA,0.308 (inactive)
19,ACAAACAT,0.368 (active)
20,CAAGTGGG,-0.0243 (inactive)
21,AGTTGTAC,0.308 (inactive)
22,GGTGAACA,0.183 (inactive)
23,ATACACAG,0.193 (inactive)
24,GATTACAC,0.318 (active)

row,Sequence,PBM E-score
1,CTACATTA,0.199 (inactive)
2,ACTACACC,0.281 (inactive)
3,AACTGGCC,-0.147 (inactive)
4,AACTACAT,0.408 (active)
5,AACAAAAC,0.179 (inactive)
6,CCTGTCAG,0.115 (inactive)
7,ATGTACCC,0.263 (inactive)
8,ACTAGCCA,0.0322 (inactive)
9,CGCGAACG,-0.0783 (inactive)
10,GTAGAGGA,0.00507 (inactive)
11,CATGTAGC,0.332 (active)
12,GATATGTA,0.321 (active)
13,CCAACATA,0.211 (inactive)
14,CAATGTAA,0.312 (active)
15,GTAACATA,0.345 (active)
16,GGACATAA,0.211 (inactive)
17,GAAATGTC,0.114 (inactive)
18,ACTTGTAA,0.403 (active)
19,ACTACCAA,0.167 (inactive)
20,GTTGTGCA,0.0605 (inactive)
21,AATGCATA,0.0394 (inactive)
22,CTTGTCCC,0.186 (inactive)
23,AATTGTAA,0.209 (inactive)
24,CCATGTAG,0.268 (inactive)

row,Sequence,PBM E-score
1,GTTGTTTA,0.343 (active)
2,CGACCGGC,-0.141 (inactive)
3,CACCCGAA,-0.0428 (inactive)
4,GACATGTA,0.477 (active)
5,ATGTTAAC,0.377 (active)
6,CCATGTGA,0.0957 (inactive)
7,GAACACGA,0.32 (active)
8,GTGTATGA,0.249 (inactive)
9,CCTGTAAA,0.131 (inactive)
10,GTACATAC,0.307 (inactive)
11,AGATACAG,0.109 (inactive)
12,AAATGTAT,0.241 (inactive)
13,CCATGTTA,0.406 (active)
14,CATGTCTA,0.359 (active)
15,CTTTGTAC,0.229 (inactive)
16,CTTTACAA,0.137 (inactive)
17,CAGAAGAG,-0.0491 (inactive)
18,GCTTGTAA,0.384 (active)
19,CAGCCCGA,-0.199 (inactive)
20,GACAAAAA,0.0647 (inactive)
21,ACCCCGCA,-0.142 (inactive)
22,AGCACTAA,-0.00029 (inactive)
23,CCATCATA,0.02 (inactive)
24,ACCCGCGT,-0.0456 (inactive)

row,Sequence,PBM E-score
1,GAACACAC,0.217 (inactive)
2,TCACACAA,0.193 (inactive)
3,AACCAGGA,0.0369 (inactive)
4,AGGTTATA,0.0929 (inactive)
5,ATATGTCC,0.261 (inactive)
6,AGTACAAA,0.26 (inactive)
7,AGTAACAT,0.316 (active)
8,ATCATGAA,0.0136 (inactive)
9,ATGTTTTA,0.369 (active)
10,ATTAACAG,0.146 (inactive)
11,CCATGCTC,-0.00716 (inactive)
12,ACTTACAG,0.187 (inactive)
13,ATACGAAG,0.0288 (inactive)
14,CATGTATC,0.408 (active)
15,AATACACA,0.311 (active)
16,ATTGTCAA,0.183 (inactive)
17,ACAAGCAT,0.377 (active)
18,GCGGGTAA,-0.02 (inactive)
19,AAGCATCG,-0.00688 (inactive)
20,AAAATTTC,-0.0281 (inactive)
21,GGACTCCA,-0.13 (inactive)
22,GATCAGGC,-0.0491 (inactive)
23,CAGACTGC,-0.0434 (inactive)
24,GAATAACA,0.301 (inactive)

row,Sequence,PBM E-score
1,GTGTGAAC,0.0865 (inactive)
2,TCCGAGGA,-0.0519 (inactive)
3,AAGTGAGA,-0.0758 (inactive)
4,CATTCATA,0.179 (inactive)
5,CGCGTGTA,0.285 (inactive)
6,CATGTTTC,0.355 (active)
7,AAAGATTT,-0.00222 (inactive)
8,TCCGCAAA,-0.0879 (inactive)
9,AAGCATTG,0.102 (inactive)
10,CCCTAGAA,-0.0811 (inactive)
11,CACATGCC,0.0641 (inactive)
12,TTAAACAA,0.23 (inactive)
13,GTTAAACA,0.339 (active)
14,AAATCCAG,0.0354 (inactive)
15,AACATATC,0.303 (inactive)
16,TCCATGCA,-0.0253 (inactive)
17,ATCTTCGG,0.00377 (inactive)
18,GACTAGGC,-0.0927 (inactive)
19,CCGTGTAG,0.286 (inactive)
20,ATCCCATC,-0.00982 (inactive)
21,AGTTCAAC,0.0449 (inactive)
22,GGCATGTA,0.378 (active)
23,CTAGTACC,0.201 (inactive)
24,AGGTTAAT,0.0346 (inactive)

row,Sequence,PBM E-score
1,AGTACACT,0.181 (inactive)
2,AACAACTA,≥ 0.319 (active)
3,ATGTCACG,0.367 (active)
4,CCGAGCAG,-0.0223 (inactive)
5,GGTTGTCA,0.331 (active)
6,CGACAACA,0.342 (active)
7,CATTTACA,0.239 (inactive)
8,ATGCGAAC,0.0459 (inactive)
9,ATCTGTTG,0.128 (inactive)
10,AATCTCAG,0.0346 (inactive)
11,CTAACATC,0.208 (inactive)
12,AATTAACA,0.326 (active)
13,CTTGTCAC,0.322 (active)
14,ATACAAGG,0.283 (inactive)
15,CTGGGCCA,-0.265 (inactive)
16,GAATGTCA,0.169 (inactive)
17,CCTCCAAG,-0.0978 (inactive)
18,AACATCAC,0.267 (inactive)
19,ATGTAGTG,0.27 (inactive)
20,TGTAAACA,≥ 0.36 (active)
21,GCAAGACA,0.0548 (inactive)
22,ATGTACCA,0.36 (active)
23,AAGGGTTC,-0.134 (inactive)
24,ATTCGTGA,0.114 (inactive)

row,Sequence,PBM E-score
1,ATCCAATC,0.102 (inactive)
2,GTTCGCGA,0.066 (inactive)
3,GAGCTAAC,-0.0389 (inactive)
4,AAATGCAT,0.0673 (inactive)
5,CAACAAGG,0.338 (active)
6,CCCCTTGA,-0.156 (inactive)
7,ACATGGAA,0.296 (inactive)
8,ACGTAAAT,0.102 (inactive)
9,GACAACGA,0.179 (inactive)
10,CCATGTAA,0.404 (active)
11,AACGTGTC,0.257 (inactive)
12,ATTATGTA,0.327 (active)
13,ATTGCCAG,-0.0611 (inactive)
14,GAAATGTA,0.131 (inactive)
15,CTATGTTA,0.294 (inactive)
16,GCATGACA,0.21 (inactive)
17,GGTACACA,0.28 (inactive)
18,CCGGACAG,0.0176 (inactive)
19,AAAGGATA,0.105 (inactive)
20,AAAGAAGT,0.0392 (inactive)
21,GAGTGTAA,0.11 (inactive)
